{"source": "PubChem BioAssay (NCI)", "note": "Where “and” joins values, the source holds several entries; their conditions need not be identical. Identical values can stand only once. This is part of a sample that, as a whole, favours compounds with a hit. Of some 83,000 tested, about 20% had one in any assay.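 Cells were grown in 96-well plates and exposed to the test compound at a single concentration for 48 hours; results are reported as percent growth, with values below 10 considered active.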 Calls of active or inactive are those of the source.", "data": [{"tested_on": "OVCAR-5 ovarian", "experiment": "NCI-60 one-dose screen, 48 h (100 = growth as untreated, 0 = no growth, -100 = all killed)", "settings": "10 µM", "experimental": "(§1) Growth inhibition of the OVCAR-5 human tumor cell line is measured as a screen for anti-cancer activity. Cells are grown in 96 well plates and exposed to the test compound for 48 hours. Compounds are tested at a single concentration, which is 10^-5 M for most compounds. The reported endpoint is percent growth (GI% or GIPRCNT), where numbers from 0 - 100% represent growth inhibition, and numbers from -100% - 0 represent cell death. For example, a value of 40 represents 60% growth inhibition. A value of 0 means no net growth occurred over the course of the experiment. A value of -40 indicates 40% of cells at the beginning of the experiment died by the end of the experiment. A value of -100 means all cells are dead at the end of the experiment.\n(§2) NCI-60 Human Tumor Cell Lines Screen was performed using the standard one-dose NCI protocol, which is described in more detail at https://dtp.cancer.gov/discovery_development/nci-60/default.htm.\n(§3) Compounds with GIPRCNT values below 10 were considered active. Activity score was based on GIPRCNT using the following formula: […]\n(§4) Score is 0 for GIPRCNT values of 100 or above, 50 for GIPRCNT values of 0, and 100 for GIPRCNT values of -100.", "values": [{"smiles": "Cc1[nH]c(-c2nc3ccccc3[nH]2)c(C)c1C(=O)NC(C)C1CCCCC1", "note": "(stereo not given)", "growth": "94% (inactive)"}, {"smiles": "CCc1ccccc1-n1c(N)c(C#N)c(-c2ccc(OC)c(OC)c2)c(C#N)c1=O", "growth": "107% (inactive)"}]}, {"tested_on": "OVCAR-5 ovarian", "experiment": "NCI-60 one-dose screen, 48 h (100 = growth as untreated, 0 = no growth, -100 = all killed)", "settings": "10 µM unless noted", "experimental": "as §1, §2, §3, §4", "values": [{"smiles": "CCOC(=O)Nc1nc2ccccc2[nH]1", "growth": "109% (inactive) and 58.4% (inactive)"}, {"smiles": "CC[N+](CC)(CC(=O)Nc1c(C)cccc1C)Cc1ccccc1", "growth": "119% (inactive) and 99.1% (inactive)"}, {"smiles": "OC(CSc1ccccc1)CN1CCN(c2cccc(Cl)c2)CC1", "note": "(stereo not given)", "growth": "105% (inactive) and 96.9% (inactive)"}, {"smiles": "N#CC(C#N)=C/C=C/c1cccc([N+](=O)[O-])c1", "growth": "23.1% (inactive) and -10.2% (active)"}, {"smiles": "O=C(Nc1cccc(Cl)c1)c1cc2ccccc2cc1O", "growth": "97.2% (inactive) and 56.4% (inactive)"}, {"smiles": "CN(C)c1ccc2nc3ccc(=[N+](C)C)cc-3sc2c1", "growth": "17.7% (inactive) and 14.5% (inactive) and 30.6% (inactive)"}, {"smiles": "CCC(C)C1(C2CCCC2)NC(=O)NC1=O", "note": "(stereo not given)", "growth": "111% (inactive) and 105% (inactive)"}, {"smiles": "Cn1c(=O)c2[nH]c(CCCCCCCCc3nc4ccccc4[nH]3)nc2n(C)c1=O", "growth": "106% (inactive) and 91.2% (inactive)"}, {"smiles": "S=C1SCN(Cc2ccccc2)CN1Cc1ccccc1", "growth": "93.2% (inactive)"}, {"smiles": "O=C1c2ccccc2C(=O)c2c(NCCNCCO)ccc(NCCNCCO)c21", "growth": "-51.8% (active) and 43.9% (inactive) and 35.5% (inactive)"}, {"smiles": "Cc1cc(N=Nc2ccc(C)c(N=Nc3cc(C)c(N)cc3N)c2)c(N)cc1N", "growth": "92.5% (inactive) and 86.8% (inactive)"}, {"smiles": "CC(C)N=c1cc2n(-c3ccc(Cl)cc3)c3ccccc3nc-2cc1Nc1ccc(Cl)cc1", "growth": "38.3% (inactive) and 49.6% (inactive) and 11.3% (inactive)"}, {"smiles": "CCN(CC)CCNc1ccc(C)c2sc3ccccc3c(=O)c12", "note": "(tested in a mixture with another compound)", "growth": "48.8% (inactive) and 51.6% (inactive)"}, {"smiles": "COc1ccc2ccccc2c1/C=N/N1CCCCC1", "growth": "98.7% (inactive)"}, {"smiles": "COc1ccc(NC(=S)Nc2ccccn2)cc1", "growth": "97.7% (inactive)"}, {"smiles": "O=C1OC2(c3ccccc31)c1ccc(O)c(O)c1Oc1c2ccc(O)c1O", "growth": "92.1% (inactive) and 115% (inactive)"}, {"smiles": "COc1cc2c(c(OC)c1OC)-c1ccc(OC)c(=O)cc1[C@@H](NC(C)=O)CC2", "growth": "47.5% (inactive) and 20.8% (inactive) and 31.2% (inactive)"}, {"smiles": "CCOc1ccc2nc3cc(N)ccc3c(N)c2c1", "growth": "94.1% (inactive) and 99.6% (inactive)"}, {"smiles": "COc1ccccc1C(C)=O", "growth": "117% (inactive) and 106% (inactive)"}, {"smiles": "Cc1cc(O)c(C(C)C)cc1S(=O)(=O)O", "note": "(tested in a mixture with another compound)", "growth": "80.8% (inactive) and 28.3% (inactive) and 101% (inactive)"}, {"smiles": "Cc1n[nH]c(=O)n(/N=C\\c2c[nH]c3ccccc23)c1=O", "growth": "106% (inactive)"}, {"smiles": "COc1ccc(-c2ncnc3c2ncn3C/C=C/CCl)cc1", "growth": "114% (inactive) and 105% (inactive)"}, {"smiles": "O=C(Oc1cccc(OC(=O)c2ccccc2)c1)c1ccccc1", "growth": "92.7% (inactive) and 102% (inactive)"}, {"smiles": "CCN(CC)CCCC(C)N(Cc1ccccc1)CC(O)c1ccc(Cl)cc1", "note": "(stereo not given)", "growth": "91.2% (inactive)"}, {"smiles": "COc1ccc2c(=O)cc(-c3ccccc3)[nH]c2c1", "growth": "49.4% (inactive) and 46.3% (inactive)"}, {"smiles": "CC12CCC(CC1)C(C)(C)O2", "growth": "94.3% (inactive)"}, {"smiles": "CCN(CC)CCCC(CNc1ccnc2cc(Cl)ccc12)c1ccc(Cl)cc1", "note": "(stereo not given)", "growth": "17.5% (inactive) and 62.9% (inactive)"}, {"smiles": "CCOc1ccc2cc(-c3nn(CC4CCNCC4)c4ncnc(N)c34)ccc2c1", "growth": "92% (inactive) and 70.5% (inactive)"}, {"smiles": "COc1ccccc1/C=N\\N=C(N/N=C/c1ccccc1OC)N/N=C/c1ccccc1OC", "growth": "94.6% (inactive) and 52.1% (inactive)"}, {"smiles": "ClC/C=C/CSc1ncnc2nc[nH]c12", "growth": "112% (inactive) and 104% (inactive)"}, {"smiles": "COc1c(/C(C)=N/N=c2sc(C(C)=O)nn2-c2ccc(Cl)cc2)c(Oc2ccccc2)c(OC)c2occc12", "growth": "104% (inactive) and 97.7% (inactive)"}, {"smiles": "CC1(C)[C@@H](OC(=O)CCC(=O)O)CC[C@]2(C)[C@H]3C(=O)C=C4[C@@H]5C[C@@](C)(C(=O)O)CC[C@]5(C)CC[C@@]4(C)[C@]3(C)CC[C@@H]12", "growth": "104% (inactive) and -74.9% (active)"}, {"smiles": "O=C1CCN(Cc2ccccc2)C(=S)N1", "growth": "106% (inactive) and 101% (inactive)"}, {"smiles": "COc1cc2nc(N3CCN(C(=O)C4COc5ccccc5O4)CC3)nc(N)c2cc1OC", "note": "(stereo not given)", "growth": "127% (inactive) and 112% (inactive) and 96.7% (inactive)"}, {"smiles": "CCc1c(CC(=O)O)c2cc(C)ccc2n1Cc1ccc(Cl)cc1", "growth": "98.2% (inactive) and 98.6% (inactive)"}, {"smiles": "CN(C)c1ccc(/C=C(\\C#N)c2ccccc2)cc1", "growth": "41.5% (inactive) and 62.4% (inactive) and 55.4% (inactive)"}]}, {"tested_on": "OVCAR-5 ovarian", "experiment": "NCI-60 one-dose screen, 48 h (100 = growth as untreated, 0 = no growth, -100 = all killed)", "settings": "100 µM", "experimental": "as §1, §2, §3, §4", "values": [{"smiles": "Cc1[nH]c(-c2nc3ccccc3[nH]2)c(C)c1C(=O)NC(C)C1CCCCC1", "note": "(stereo not given)", "growth": "-95.4% (active)"}, {"smiles": "CCc1ccccc1-n1c(N)c(C#N)c(-c2ccc(OC)c(OC)c2)c(C#N)c1=O", "growth": "48.6% (inactive)"}]}]}
